Hits are enriched below; roughly 10% of the tested compounds scored in any of these assays.
HP1b binding inh – blocks HP1-beta chromodomain binding to methylated histone tails; AlphaScreen HP1-beta / biotin-H3K9me3 peptide binding; hit rate 0.56% among 390,000; Potency, µM (titrated, usually from 114 µM), hits mostly inhibitors; also: nearly all actives have a fitted effect of over 70% in size
Target sequence (P83916 whole entry, looked up): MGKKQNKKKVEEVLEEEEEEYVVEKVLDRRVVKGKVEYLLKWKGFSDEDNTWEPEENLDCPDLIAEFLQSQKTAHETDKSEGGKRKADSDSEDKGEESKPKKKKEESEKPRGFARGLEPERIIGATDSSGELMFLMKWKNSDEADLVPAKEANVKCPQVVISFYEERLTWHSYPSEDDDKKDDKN
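HP1-beta protein (50 nM final) preincubated 30 min at room temperature with biotinylated H3(1-18)K9me3 peptide (50 nM) in PBS pH 7.4, 0.01% Tween-20, then compound added for 30 min. AlphaScreen streptavidin donor/nickel chelate acceptor beads (10 ug/mL final), 30 min dark, luminescence read.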
GLS inh – inhibitors of human glutaminase (GLS); GLS enzymatic activity, qHTS titration; hit rate 0.21% among 410,000; Potency, µM (doses to about 45.5 µM), actives largely listed as inhibitors
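Glutamate formation by hKGA was monitored fluorometrically using coupled glutamate oxidase, HRP and Amplex Red. Substrate was added as 1 mM L-glutamine solution; incubation was 30 min at RT after an initial read.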
L3MBTL1 block – blocks human L3MBTL1 | Q9Y468 | AlphaScreen L3MBTL1–H3K9me1 peptide binding | Potency, µM (highest dose often 57.1 µM), hits mostly inhibitors | hit rate 0.66% among 230,000 | AID 485360; also: nearly all actives have a fitted effect of over 60% in size
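Read-out is AlphaScreen signal from streptavidin donor and nickel chelate acceptor beads (10 ug/mL final each) bridging L3MBTL1 (50 nM) and biotinylated K9-monomethylated H3(1-15) peptide (75 nM), after 30 min compound exposure at room temperature.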
BAZ2B block – blocks human BAZ2B; Q9UIF8; Potency, µM (top dose mostly 114 µM), hits mostly inhibitors; AlphaScreen BAZ2B-H3K14Ac peptide displacement; hit rate 4.4% among 360,000; AID 504333; also: nearly all actives have a fitted effect of over 60% in size
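Inhibition is scored as reduced AlphaScreen emission. The BAZ2B/b-H3(5-23)K14Ac complex (50 nM each) in PBS pH 7.4, 0.01% Tween-20 meets compound (up to 110 uM) for 30 min at RT before bead addition.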
G9a inh – G9a (human) methyltransferase inhibition. hit rate 8.8% among 350,000. G9a H3K9 monomethylation, AlphaScreen, 2 h. Potency, µM (highest dose often 102 µM), most hits filed as inhibitors. Q96KQ7; also: nearly all actives have a fitted effect of over 75% in size
Target sequence (Q96KQ7 913-1193 limits assumed): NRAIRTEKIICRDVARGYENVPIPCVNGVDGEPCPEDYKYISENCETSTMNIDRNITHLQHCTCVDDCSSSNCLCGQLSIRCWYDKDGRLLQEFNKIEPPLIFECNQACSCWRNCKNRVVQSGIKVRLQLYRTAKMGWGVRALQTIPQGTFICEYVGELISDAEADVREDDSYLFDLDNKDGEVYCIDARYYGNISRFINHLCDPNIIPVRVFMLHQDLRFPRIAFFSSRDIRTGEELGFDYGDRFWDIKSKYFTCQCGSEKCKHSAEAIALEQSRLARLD
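Quantitative HTS format: methyltransferase activity on a biotin-tagged H3K9 peptide is measured by AlphaScreen, using a rabbit anti-monomethyl-H3K9 antibody with streptavidin donor and anti-IgG acceptor beads. Final levels are 20 nM enzyme, 500 nM peptide, 20 uM SAM; 2 h RT.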
JMJD2A Tudor – JMJD2A Tudor domain (human) inhibition; AlphaScreen JMJD2A-Tudor / H3K4me3 peptide binding; Potency, µM (titrated, usually from 114 µM), actives largely listed as inhibitors; hit rate 4.4% among 390,000; also: nearly all actives have a fitted effect of over 50% in size
Numbers stand for hits; - = inactive; ? = inconclusive; . = not tested or not shown; [ ] = remark or other dose. Calls follow the shape of the dose curve; as a rule, active = well fitted curve in the direction sought with a large enough effect; inconclusive = small, poorly fitted or top-dose-only effect, or another doubt; inactive = no such curve, though single readings can be large; an effect the other way counts as inactive or inconclusive.

SMILES | HP1b binding inh | GLS inh | L3MBTL1 block | BAZ2B block | G9a inh | JMJD2A Tudor
Cc1cccc(NC(=O)C2CCCN(S(=O)(=O)c3c(C)n[nH]c3C)C2)c1 (stereo not given) | - | - | . | . | - | -
CCCc1cc(=O)[nH]c(Nc2ccc(N3CCCCC3)cc2)n1 | ? | - | -[11.4 µM] | 50µM | 8.9µM | 50µM
CN(CC(=O)Nc1ccccc1Cl)C(=O)CSc1nnc(N)s1 | - | - | - | - | -[12.7 µM] | -
O=C(CCSCc1ccccc1Cl)N1CCN(c2ccc(F)cc2)CC1 | - | - | . | - | - | -
COc1cccc(-n2c(=O)c3sc4ccccc4c3n(CC(=O)Nc3ccccc3OC)c2=O)c1 | - | - | . | ? | ? | -
CCCCC12CN3CC(C)(CN(C1)C3c1ccc(OCc3ccccc3)cc1)C2=O (stereo not given) | - | - | . | - | - | -
COc1ccc(C(=O)/C=C/c2ccc(O)cc2)c(O)c1CC=C(C)C | ? | - | - | ? | ? | 45µM
COc1ccc(NC(=O)CSc2ccc(C)cc2)cc1 | - | - | - | - | - | -
Cc1ccc(NC(=S)NNC(=O)c2c(Cl)c(C)nn2C)cc1 | - | - | - | - | 1.4µM | -
N/C(=N\OS(=O)(=O)c1ccc2ccccc2c1)c1cccnc1 | - | - | - | ? | ? | -
O=C(NCc1cccs1)c1nn(-c2ccccc2F)nc1CO | - | - | . | - | - | -
O=C(Nc1ncc(Cc2ccccc2)s1)C1CCN(C(=O)c2ccco2)CC1 | - | . | . | . | . | -
Cc1c(C(=O)NNC(=S)Nc2ccc(S(N)(=O)=O)cc2)oc2ccccc12 | - | - | . | - | 11µM | ?
COc1ccc(NC(=O)c2cccs2)cc1 | - | - | - | - | - | -
COc1ccccc1C(=O)Nc1ccc(C(=O)OCc2cc(=O)n3nc(C)sc3n2)cc1 | - | - | . | - | - | -
COc1cc(/C=N\NC(=O)c2ccc(-c3ccccc3)cc2)cc(OC)c1O | - | - | . | - | ? | -
COc1ccc(-c2cn3cc(C)ccc3n2)cc1F | - | - | - | ? | -[12.7 µM] | 20µM
Cc1c(C)n(CC(O)CN2CCOCC2)c2ccccc12 (stereo not given) | 70.8µM | - | - | . | 12.6µM | 22.4µM
CCOc1ccc(-c2nnc(-c3ccncc3)o2)cc1 | ? | - | - | - | - | 50µM
Cc1nc2cc(-c3ccc(Cl)cc3)nn2c(NCCN(C)C)c1C | - | - | - | - | 70.8µM | -
COc1ccc(CN2CCCC(C(=O)N(C)Cc3ccccc3)C2)cc1OC (stereo not given) | ? | - | - | ? | 10µM | 0.891µM
Cc1ccc(C)c2c1cc(C)c1nnc(SCC(=O)c3cccs3)n12 | - | - | - | - | 13µM | ?
O=C(O)c1ccc(N/N=C/c2ccc(-c3ccccc3Cl)o2)cc1 | - | - | - | - | 56.2µM | -
COC(=O)C1=C(O)/C(=C\c2cc(C)n(-c3ccc(F)cc3)c2C)N=C1C | - | - | . | . | 35µM | 40µM
Cc1cccc(OCCn2c(CCNC(=O)C3CCCCC3)nc3ccccc32)c1 | - | . | . | . | . | -
SMILES | HP1b binding inh | GLS inh | L3MBTL1 block | BAZ2B block | G9a inh | JMJD2A Tudor
Cc1cc(-c2n[nH]c(=S)n2Cc2ccco2)n(C)n1 | - | - | - | - | 8.9µM | 20µM
Cc1ccc(S(=O)(=O)c2nc(-c3ccccc3)oc2NCCCN2CCOCC2)cc1 | - | - | - | - | ? | ?
CN1CCN(c2ccnc(-c3ccoc3)n2)CC1 | . | . | . | . | -[0.501 µM] | .
COc1ccc(/C=N/Nc2nnc(C)n2N)cc1OC(C)=O | - | - | . | - | 45µM | -
CC1CCCCN1S(=O)(=O)c1ccc(S(=O)(=O)N2CCCC2)cc1 (stereo not given) | - | - | . | - | ? | -
CC1CCN(S(=O)(=O)c2ccc(C(=O)Nc3nnc(C4CC4)o3)cc2)CC1 | - | - | . | 50µM | - | -
C#CCOCCOCCOCCNc1nc(N2CCN(C(=O)[C@H](CCCCN)n3cc(CC(C)O)nn3)CC2)nc(N2CCN(C(=O)[C@H](Cc3ccc(O)cc3)n3cc(CCO)nn3)CC2)n1 (stereo not given in full) | - | - | . | . | . | -
O=C(CCc1ccccc1)NNC(=O)c1ccc(Cl)cc1 | - | - | - | - | . | -
CS(=O)(=O)N(CC(=O)N1CCN(c2ccccc2)CC1)c1cccc(Br)c1 | - | - | - | - | 89µM | -
Cc1cc(C)c2oc(-c3cccc(NC(=O)c4ccc(-c5cccc([N+](=O)[O-])c5)o4)c3)nc2c1 | - | - | . | - | - | -
Cc1n[nH]c(=O)c2c(NC(=O)CSc3nc4ccccc4c(=O)n3C(C)C)oc(C)c12 | - | - | . | - | 56.2µM | -

Screens (PubChem BioAssay)
